Test results from the supplement of paper PMC9694430.

Columns and labels:
Assay in all cases: thermal shift delta Tm vs DMSO control; higher = stronger stabilization (binding)
Conditions in all cases: 12.5 µM; protein concentration 2 µM
[1] = system: LOC_OS04G57630-cb004
Method in brief: (§1)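 Thermal shift values come from differential scanning fluorimetry on purified rice kinase domains made in E. coli, with melting temperatures obtained from Boltzmann fits. Samples of 19.5 μl held 2 μM kinase, 100 mM potassium phosphate pH 7.5, 150 mM NaCl, 10% glycerol, 5 × SYPRO Orange and compound in DMSO, and were heated from 25°C to 95°C at 0.05°C/s. Each shift is a triplicate mean relative to the DMSO-only protein sample.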

[2] = system: LOC_OS05G07850-cb002
Method in brief: as §1

[3] = system: LOC_OS05G16824-cb004
Method in brief: as §1

[4] = system: LOC_OS05G28520-cb001
Method in brief: as §1

[5] = system: LOC_OS05G30820-cb001
Method in brief: as §1

[6] = system: LOC_OS05G43570-cb004
Method in brief: as §1

[7] = system: LOC_OS06G16330-cb003
Method in brief: as §1

[8] = system: T1, LOC_OS06G22820-cb001
T1 sequence (whole entry): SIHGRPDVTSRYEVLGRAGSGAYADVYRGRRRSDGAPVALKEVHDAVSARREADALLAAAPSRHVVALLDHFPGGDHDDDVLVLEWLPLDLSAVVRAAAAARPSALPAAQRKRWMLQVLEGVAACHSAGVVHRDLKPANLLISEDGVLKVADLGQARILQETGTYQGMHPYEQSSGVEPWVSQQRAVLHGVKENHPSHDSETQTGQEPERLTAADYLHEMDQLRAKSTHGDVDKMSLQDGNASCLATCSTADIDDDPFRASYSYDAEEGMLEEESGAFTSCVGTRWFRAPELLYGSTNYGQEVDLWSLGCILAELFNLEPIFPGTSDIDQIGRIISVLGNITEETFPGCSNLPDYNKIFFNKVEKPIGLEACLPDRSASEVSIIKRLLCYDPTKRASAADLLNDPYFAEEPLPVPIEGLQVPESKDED
Method in brief: as §1

[9] = system: LOC_OS07G06570-cb004
Method in brief: as §1

[10] = system: LOC_OS07G07230-cb001
Method in brief: as §1
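Note: purified Escherichia coli-expressed rice kinase domain construct.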

Chain of LOC_OS06G16330-cb003 (as listed by the source): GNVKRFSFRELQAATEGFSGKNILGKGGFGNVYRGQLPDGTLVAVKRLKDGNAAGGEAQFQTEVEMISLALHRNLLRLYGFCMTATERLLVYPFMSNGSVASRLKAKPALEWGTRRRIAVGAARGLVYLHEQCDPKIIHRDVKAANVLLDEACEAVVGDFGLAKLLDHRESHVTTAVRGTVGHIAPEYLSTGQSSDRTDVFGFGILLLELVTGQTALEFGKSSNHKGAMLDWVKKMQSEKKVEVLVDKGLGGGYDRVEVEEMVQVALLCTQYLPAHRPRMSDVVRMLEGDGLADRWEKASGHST

## Nc1cccc(S(=O)(=O)N2CCCN(S(=O)(=O)c3ccc4c(c3)OCCO4)CC2)c1
[1]
  thermal shift delta Tm: -0.1 °C
[2]
  thermal shift delta Tm: 0.55 °C
[3]
  thermal shift delta Tm: -0.03 °C
[4]
  thermal shift delta Tm: 0.74 °C
[5]
  thermal shift delta Tm: 0.46 °C
[6]
  thermal shift delta Tm: 0.1 °C
[7]
  thermal shift delta Tm: -0.91 °C
[8]
  thermal shift delta Tm: 0.44 °C
[9]
  thermal shift delta Tm: 1.4 °C
[10]
  thermal shift delta Tm: 0.56 °C

## CN1CC(O)C2=C/C(=N/NC(N)=O)C(=O)C=C21 (stereo not given) [Carbazochrome]
[1]
  thermal shift delta Tm: -0.07 °C
[2]
  thermal shift delta Tm: 1.06 °C
[3]
  thermal shift delta Tm: -3.49 °C
[4]
  thermal shift delta Tm: -0.11 °C
[5]
  thermal shift delta Tm: 0.11 °C
[6]
  thermal shift delta Tm: 0.35 °C
[7]
  thermal shift delta Tm: 0.27 °C
[8]
  thermal shift delta Tm: 0.09 °C
[9]
  thermal shift delta Tm: 0.68 °C
[10]
  thermal shift delta Tm: 0.58 °C

## CC1(C)CNc2cc(NC(=O)c3cccnc3NCc3ccncc3)ccc21 [Motesanib Diphosphate (AMG-706)]
[1]
  thermal shift delta Tm: -0.11 °C
[2]
  thermal shift delta Tm: 0.52 °C
[3]
  thermal shift delta Tm: -3.02 °C
[4]
  thermal shift delta Tm: 0.68 °C
[5]
  thermal shift delta Tm: 0.49 °C
[6]
  thermal shift delta Tm: 0.21 °C
[7]
  thermal shift delta Tm: -0.19 °C
[8]
  thermal shift delta Tm: 0.37 °C
[9]
  thermal shift delta Tm: 0.75 °C
[10]
  thermal shift delta Tm: 0.81 °C

## CNC(=O)CN1CCC(Oc2cc3c(Nc4cccc(Cl)c4F)ncnc3cc2OC)CC1 [Sapitinib (AZD8931)]
[1]
  thermal shift delta Tm: 0 °C
[2]
  thermal shift delta Tm: 3.04 °C
[3]
  thermal shift delta Tm: -12 °C
[4]
  thermal shift delta Tm: -0.17 °C
[5]
  thermal shift delta Tm: 0.6 °C
[6]
  thermal shift delta Tm: 0.17 °C
[7]
  thermal shift delta Tm: 1.14 °C
[8]
  thermal shift delta Tm: 0.37 °C
[9]
  thermal shift delta Tm: 0.48 °C
[10]
  thermal shift delta Tm: -0.24 °C

## Cc1cc(Nc2cc(N3CCN(C)CC3)nc(Sc3ccc(NC(=O)C4CC4)cc3)n2)n[nH]1 [Tozasertib (VX-680, MK-0457)]
[1]
  thermal shift delta Tm: 5.53 °C
[2]
  thermal shift delta Tm: 8.32 °C
[3]
  thermal shift delta Tm: 15.4 °C
[4]
  thermal shift delta Tm: 2.06 °C
[5]
  thermal shift delta Tm: 0.66 °C
[6]
  thermal shift delta Tm: 0.98 °C
[7]
  thermal shift delta Tm: 5.98 °C
[8]
  thermal shift delta Tm: 0.83 °C
[9]
  thermal shift delta Tm: 0.91 °C
[10]
  thermal shift delta Tm: 0.6 °C

## NCC(=O)Nc1ccc(-n2nc(C(F)(F)F)cc2-c2ccc3c(ccc4ccccc43)c2)cc1
[1]
  thermal shift delta Tm: -0.2 °C
[2]
  thermal shift delta Tm: 1.75 °C
[3]
  thermal shift delta Tm: 1.88 °C
[4]
  thermal shift delta Tm: 0.25 °C
[5]
  thermal shift delta Tm: -0.08 °C
[6]
  thermal shift delta Tm: 0.27 °C
[7]
  thermal shift delta Tm: 0.39 °C
[8]
  thermal shift delta Tm: 0.4 °C
[9]
  thermal shift delta Tm: 0.5 °C
[10]
  thermal shift delta Tm: 0.18 °C
